Screening data: PubChem BioAssay, Sanford-Burnham Center for Chemical Genomics
Shown is part of a subset that was picked to be rich in hits.
Artemis inh – inhibitors of human Artemis endonuclease activity. Q96SD1. inhibition, % at 10 µM. recombinant Artemis, quenched FAM hairpin cleavage fluorescence. AID 686954. actives 0.78% (n = 30,000);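 active means at 10 µM dose, at least 30% inhibition, measured as corrected fluorescence normalized to stimulator and neutral control wells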
Target sequence (Q96SD1 whole entry, looked up): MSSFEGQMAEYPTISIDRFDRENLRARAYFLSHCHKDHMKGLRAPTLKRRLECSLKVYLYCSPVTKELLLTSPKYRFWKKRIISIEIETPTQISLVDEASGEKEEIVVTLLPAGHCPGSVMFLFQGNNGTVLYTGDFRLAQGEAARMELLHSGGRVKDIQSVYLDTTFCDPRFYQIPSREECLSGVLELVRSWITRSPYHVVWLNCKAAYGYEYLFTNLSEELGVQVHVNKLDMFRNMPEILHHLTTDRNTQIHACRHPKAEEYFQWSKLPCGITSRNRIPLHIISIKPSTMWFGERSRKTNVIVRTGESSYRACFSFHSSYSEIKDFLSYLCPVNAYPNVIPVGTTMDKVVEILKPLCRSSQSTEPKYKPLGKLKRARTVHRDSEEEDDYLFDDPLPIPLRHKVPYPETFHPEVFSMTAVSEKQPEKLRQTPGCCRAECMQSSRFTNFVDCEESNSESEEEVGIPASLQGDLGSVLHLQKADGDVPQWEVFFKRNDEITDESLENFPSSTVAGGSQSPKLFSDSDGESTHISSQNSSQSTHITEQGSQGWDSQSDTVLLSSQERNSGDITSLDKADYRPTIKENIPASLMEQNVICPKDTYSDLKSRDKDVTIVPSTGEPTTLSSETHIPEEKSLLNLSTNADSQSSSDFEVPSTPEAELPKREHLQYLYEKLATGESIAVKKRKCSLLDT
Of the large screens only hits and unclear results are named; the others gave an inactive call.

Cc1ccc(SCc2cc(-c3ccc(Cl)cc3)no2)cc1	none
COCCNc1c(-c2ccc(O)cc2)nc2ccc(Cl)cn12	none
O=C(N/N=C/c1cccs1)c1cc(-c2ccc3ccccc3c2)n[nH]1	Artemis inh 34
N#CCSCC(=O)Nc1ccccc1	none
Clc1ccc(-c2cn3nc4c(nc3n2)CCCC4)cc1	Artemis inh 37
c1ccc(-c2nc3c(ccc4ccccc43)[nH]2)nc1	Artemis inh 44
Cc1ccc(O)c(N=CC2=C(O)c3ccccc3C2=O)c1	Artemis inh 38
CC1(C)CC(=O)C(C=NCC2CCN(C(=O)Nc3ccc(Cl)c(Cl)c3)CC2)=C(O)C1	none
COc1ccc(C(=O)c2c(C(F)(F)F)oc3c2C(=O)c2ccccc2C3=O)cc1	none
COc1ccc(O)c(/C=N/NC(=O)CSc2nnc(C)n2-c2ccccc2)c1	none
Cc1cc(C)c(C(N)=O)c(Nc2cccc3ccccc23)n1	Artemis inh 34
Cc1cc(OCC(=O)N2CCCC2)cc(C)c1Cl	none
COc1ccc(-n2c(SCC(=O)Nc3sc4c(c3C#N)CCCC4)nnc2-c2ccccc2OC)cc1	none
O=C(CCCSc1ccccc1)Nc1nc(-c2ccccn2)cs1	Artemis inh 58
CCCCCCn1cnc2c(c1=O)c1nc3ccccc3nc1n2Cc1cccs1	none
COC(=O)CCCNS(=O)(=O)c1ccc2ccccc2c1	none
CSc1nc2nc(-c3ccccc3)cc(=O)n2[nH]1	none
Cc1nnc(SCC(=O)Nc2sccc2C#N)n1Cc1ccccc1	none
CCCCCCCCCCNC(=O)C(=O)Nc1ccccn1	none
O=C(Cc1ccccc1)Nc1ccc(N2CCCC2)cc1	Artemis inh 59
CCC1CCCCN1CCCNC(=O)c1ccc(CS(=O)(=O)Cc2ccccc2F)o1 (stereo not drawn)	none
Cc1ccc(N=Nc2c(N)[nH]n3c(=O)cc(-c4ccccc4)nc23)cc1	Artemis inh 48
COc1cccc(/C=N/NC(=O)c2c(-c3ccccc3)noc2C)c1O	none
CCN1/C(=C/c2ccc3ccccc3[n+]2CC)C=Cc2ccccc21	Artemis inh 38
N#Cc1c(NCCN)nc(NCc2ccccc2)c2c1CCN(Cc1ccccc1)C2	Artemis inh 58
COC(=O)CCC(=O)c1oc2ccc(OC)cc2c1N	none
Cc1noc(NC(=O)c2ccccc2)c1C#N	none
CC(C)NC(=O)c1ccc(-c2cccc(C(F)(F)F)c2)o1	none
COc1cc(Nc2nnc(C)s2)c(Cl)cc1Cl	none
C=CCn1c(-c2cc(Cl)ccc2OC)n[nH]c1=S	none
O=c1cc(-c2ccccc2)nc2nc(-c3ccccc3)[nH]n12	none
CCCCC(=O)Nc1nnc(-c2ccc(OC)cc2)s1	none
COc1ccc(C2CC(c3ccc(Cl)cc3)Nc3nc(NC(=O)c4ccco4)nn32)cc1 (stereo not drawn)	Artemis inh 54
CCCCn1c(NC(=O)C2CCCCC2)nc2ccccc21	none
COc1cccc(-n2nnnc2SCC(=O)NCc2ccco2)c1	none
CCN1CCN(c2ncc(C(=O)Nc3ccccc3C(=O)OC)c3ccccc23)CC1	none
COc1ccc(C2CC(c3ccccc3)n3nc(NC(=O)c4cccs4)nc3N2)cc1 (stereo not drawn)	Artemis inh 59
CCCC(=O)Nc1ccc(N2CCN(C(=O)c3ccccc3C)CC2)cc1	none
O=C(N/N=C/c1ccc([N+](=O)[O-])o1)c1cc(-c2cccc(Br)c2)nc2ccccc12	Artemis inh 39
Cc1cc(S(=O)(=O)Nc2nc(CN3CCOCC3)nc3sc4c(c23)CCCC4)ccc1F	none
Cc1cc(C)n(-c2nc(C)nc(NCc3ccccc3)n2)n1	none
COc1cccc(-c2csc(NC(C)=O)n2)c1	none
CC(C)NC(=O)c1sc2nc3c(c(-c4cccs4)c2c1N)CN(C)CC3	none
Cn1c(-c2ccc(C=O)s2)nc2c3ccccc3c3ccccc3c21	Artemis inh 46
Cc1nc2sc(C(c3ccc(Cl)cc3)N3CCN(C(=O)c4ccco4)CC3)c(O)n2n1 (stereo not drawn)	none
COc1ccc(-c2c(C#N)c(SCC(=O)Nc3ccccc3)nc3c2CCCC3)cc1	none
NC(=O)C1(N2CCCCC2)CCN(C(=O)c2ccc(-n3cnnn3)cc2)CC1	none
O=C(O)/C(=C1\OC(=O)c2ccccc21)c1ccccc1	none
FCCCOc1ccc(-c2nccc(-c3ccc(Cl)cc3)n2)cc1	none
CC(=O)C1=C(C)NC(C)=C(C(C)=O)C1c1cccs1	none
Cn1c(=O)[nH]c(=O)c2c1nc(NCc1ccco1)n2CCCc1ccccc1	none
CC(N=C1NS(=O)(=O)c2ccccc21)c1ccccc1 (stereo not drawn)	none
CCOC(=O)C(C)(C)Sc1nc2c(cnn2-c2ccc(C)cc2)c(=O)[nH]1	none
Cc1cc(NC(c2ccc(Cl)cc2)c2ccc3cccnc3c2O)no1 (stereo not drawn)	none
CC1(C)C2CCC13CS(=O)(=O)N[C@@H]3C2 (stereo partly drawn)	none
CCOC(=O)c1ccc(NC2=CC(=O)C(=O)c3ccccc32)cc1	Artemis inh 66
CCOc1cc(-c2ccc(N)c(OCC)c2)ccc1N	none
Cc1ccc(C2C(C#N)=C(N)Oc3n[nH]c(-c4cccs4)c32)cc1 (stereo not drawn)	none
CCc1ccccc1-n1c(SCC(=O)N2CCCC2)nnc1-c1ccccn1	none
Brc1c(CSc2nncn2-c2ccccc2)nc2ncccn12	none
Cc1cc(/C=N/n2cnnc2)c(C)n1-c1cccc(Cl)c1	none
CCOC(=O)c1c(NC(=O)COC(=O)Cn2c(C(F)(F)F)nc3ccccc32)sc(C)c1C	none
CCCC(=O)N1CCN(c2ccc(NC(=O)C(C)(C)C)cc2)CC1	none
Cc1cc(Cl)ccc1NC(=S)NCCc1ccc(S(N)(=O)=O)cc1	none
O=C1c2ccccc2C(=O)c2c1ccc(C(=O)N1CCCCC1)c2NCCO	none
c1ccc(-c2nc(N3CCCCCC3)c3ccccc3n2)nc1	Artemis inh 78
CNc1nc(Cl)nc(NC(C)(C)C)n1	none
COc1ccc(N(C)C(=O)CC2(CC(=O)O)CCCCC2)cc1	none
O=C(Cc1ccsc1-c1ccccc1)NO	Artemis inh 64
CC(=O)C(Sc1nc(NC(C)(C)C)nc(N(C)C)n1)C(C)=O	none
O=C(OCc1ccco1)c1ccc(S(=O)(=O)N2CCCCC2)cc1	none
Cc1cccc(NC2=NC3(CCCCC3)N=C(N)N2)c1C	none
Oc1ccc2ccccc2c1C=Nc1ccccc1-c1nc2ccccc2[nH]1	none
C=CCN(CC(=O)NCC1CCCO1)C(=O)CCC(=O)Nc1cc(C)on1 (stereo not drawn)	none
c1ccc(CN2CCN(c3nc(-c4ccccc4)nc4ccccc34)CC2)cc1	none
Oc1c(Br)cc(Br)cc1/C=N/c1nc2c(s1)CCCC2	none
CCOc1ccc(N(Cc2cc3cc(OC)ccc3[nH]c2=O)C(=O)C2CCCO2)cc1 (stereo not drawn)	none
Cc1ccc(C(=O)c2ccccc2C(=O)O)s1	none
COc1cccc(N=Nc2c(N)[nH]n3c(=O)cc(-c4ccccc4)nc23)c1	Artemis inh 36
COc1cc(-c2[nH]nc3c2C(c2ccoc2)C(C#N)=C(N)O3)cc(OC)c1OC (stereo not drawn)	none
COc1ccc(C(=O)Nc2cccc(-c3nc4ncccc4o3)c2C)cc1	none
Cn1c(=O)c2c(nc(Br)n2CCCc2ccccc2)n(C)c1=O	none
Cc1[nH]n2c(=O)cc(C(C)(C)C)nc2c1-c1ccccc1	none
O=c1c2ccccc2nc(N/N=C/c2ccc(O)cc2)n1O	none
Cc1ccc(N=Nc2c(=O)[nH]n3c(=O)cc(C)[nH]c23)cc1	none
CCC(=O)N1CCc2cc(S(=O)(=O)CCC(=O)N3CCc4ccccc4C3)ccc21	none
CCOCC(=O)Nc1cccc(OC)c1	none
